This is part of a sample that, as a whole, favours compounds with a hit. Of some 83,000 tested, about 20% had one in any assay.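 Method: cells in 96-well plates; compound added at one concentration; 48 h incubation; percent growth measured; values under 10 scored active.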 Active and inactive are the calls of the source.
Test system: UACC-62 melanoma
Assay: NCI-60 one-dose screen, 48 h (100 = growth as untreated, 0 = no growth, -100 = all killed)
Conditions: 10 µM unless noted
Experimental: Growth inhibition of the UACC-62 human tumor cell line is measured as a screen for anti-cancer activity. Cells are grown in 96 well plates and exposed to the test compound for 48 hours. Compounds are tested at a single concentration, which is 10^-5 M for most compounds. The reported endpoint is percent growth (GI% or GIPRCNT), where numbers from 0 - 100% represent growth inhibition, and numbers from -100% - 0 represent cell death. For example, a value of 40 represents 60% growth inhibition. A value of 0 means no net growth occurred over the course of the experiment. A value of -40 indicates 40% of cells at the beginning of the experiment died by the end of the experiment. A value of -100 means all cells are dead at the end of the experiment.
NCI-60 Human Tumor Cell Lines Screen was performed using the standard one-dose NCI protocol, which is described in more detail at https://dtp.cancer.gov/discovery_development/nci-60/default.htm.
Compounds with GIPRCNT values below 10 were considered active. Activity score was based on GIPRCNT using the following formula: […]
Score is 0 for GIPRCNT values of 100 or above, 50 for GIPRCNT values of 0, and 100 for GIPRCNT values of -100.

Row | Compound | growth
1 | CC(=O)N1c2ccccc2NC2=C(C(=O)NC2(C)C)C1c1ccco1 (stereo not given) | 66.5% (inactive)
2 | COc1cc(CC(=O)n2ncc3ccc(N)cc32)cc(OC)c1OC | 92.9% (inactive)
3 | COc1cc(/C(C)=C(\c2ccc(Cl)cc2)c2ccc(OCCN3CCCC3)cc2)ccc1F | 58% (inactive)
4 | CCN(Cc1ccccc1)c1ccc(C=O)cc1 | 85.2% (inactive)
5 | O=S(=O)(NCCNc1nccc(-c2c(-c3cccc(O)c3)nc3occn23)n1)c1ccc(Cl)cc1 | 19.2% (inactive)
6 | COc1ccc(/C=C/c2nc(Nc3ccc(Cl)cc3)c3ccccc3n2)cc1 | 14.3% (inactive)
7 | CC1=C(C(=O)/C=C/c2ccc(N(C)C)cc2)C(c2ccccc2)NC(=S)N1 (stereo not given) | 94.3% (inactive)
8 | COc1ccc2c(c1)oc1c(C)c3c(c(C)c12)C(=O)N(N)C3=O | 43.6% (inactive)
9 | CCN(CC)CCCC(C)Nc1cc(O)cc2cccnc12 (stereo not given) | 94.4% (inactive)
10 | O=C1Nc2cc(-c3ccc(NC(=O)c4ccccc4)cc3)ccc2/C1=C/c1ccc[nH]1 | 98.4% (inactive)
11 | CN1[C@@H]2CC[C@H]1/C(=C\c1ccccc1)C(=O)/C2=C/c1ccccc1 | 26.6% (inactive)
12 | COc1cc(/C=C\C(=O)O)ccc1OCc1ccccc1 | 93.2% (inactive)
13 | O=C(Cc1ccccc1)NNc1nc(Cl)nc(N2CCN(C(c3ccccc3)c3ccccc3)CC2)n1 | 91.9% (inactive)
14 | Nc1c(C(=O)Nc2ccnc3ccccc23)sc2nc3c(cc12)CN(Cc1ccccc1)CC3 | 49.4% (inactive)
15 | Cc1cc2cc3ccc(N(C)C)cc3nc2cc1N | -27.5% (active)
16 | CCOc1ccc(/C=N/Nc2cc(C)nc3ccc(Br)cc23)cc1 | 90.5% (inactive)
17 | CC(=O)OC[C@]12CC[C@@H](C(=O)CBr)[C@@H]1[C@H]1CC[C@@H]3[C@@]4(C)CC[C@H](OC(C)=O)C(C)(C)[C@@H]4CC[C@@]3(C)[C@]1(C)CC2 | 84.9% (inactive)
18 | O=S(=O)(NCCNc1nccc(-c2c(-c3cccc(O)c3)nc3occn23)n1)c1cccc(F)c1 | 14% (inactive)
19 | COC(=O)C(OC(C)=O)C(OC(C)=O)c1ccc(OC)c(OC)c1 (stereo not given) | 100% (inactive)
20 | C#CCNC(=O)[C@H](Cc1ccccc1)NC(=O)[C@]12CC[C@@H](C(=C)C)[C@@H]1[C@H]1CC[C@@H]3[C@@]4(C)CCC(=O)C(C)(C)[C@@H]4CC[C@@]3(C)[C@]1(C)CC2 | 59.5% (inactive)

Row | Compound | growth
21 | Cc1ccc(NC(=O)c2cc(-c3nc4ccccc4s3)c(=O)n(NS(=O)(=O)c3ccc(Cl)cc3)c2N)cc1 | 93.2% (inactive)
22 | CN1CCN(CCNc2nccc(-c3c(-c4cccc(O)c4)nc4sccn34)n2)S1(=O)=O | 3.85% (active)
23 | N#C/C(=C\c1c(-c2ccccc2)[nH]c2ccccc12)C(=O)c1ccc(Cl)cc1 | 28.6% (inactive)
24 | S=c1cc(S)c2cc(Br)ccc2[nH]1 | 83.4% (inactive)
25 | O=C(NNc1nc2c(F)cccc2n2cccc12)c1cnccn1 | 16.5% (inactive)
26 | Cn1cc(CC2CC(=O)N(c3ccccc3)C2=O)sc1=NC(=O)c1ccccc1 (stereo not given) | 93.3% (inactive)
27 | NC(=S)N1N=C(c2ccccc2)CC1c1cn(-c2ccccc2)nc1-c1ccc(OCc2ccccc2)cc1 (stereo not given) | 86.3% (inactive)
28 | O=C(Nc1cccc(C2=NCCN2)c1)c1ccc(-c2ccc(C(=O)Nc3cccc(C4=NCCN4)c3)cc2)cc1 | 68.1% (inactive)
29 | CCOC(=O)c1cc(C#N)n2ccc3ccccc3c12 | 91.5% (inactive)
30 | CC1(C)c2[nH]c3ccccc3c2C[C@]2(C)[C@H]3C(=O)C=C4[C@@H]5C[C@@](C)(C(N)=O)CC[C@]5(C)CC[C@@]4(C)[C@]3(C)CC[C@@H]12 | 70.6% (inactive)
31 | CCOC(=O)c1cc(C(=O)c2ccc(OC)c(OC)c2)n2ccc(/C=C/c3cc[n+](CC(=O)c4ccc(OC)c(OC)c4)cc3)cc12 | 96.6% (inactive)
32 | C=C1C(=O)O[C@H]2[C@H]1CC/C(CNC(=O)CCc1ccc(OC)cc1)=C\CC[C@@]1(C)O[C@@H]21 | 47.3% (inactive)
33 | CCN(CC)CCn1c(=O)c2cc(OC)c(OC)cc2c2ccc3cc4c(cc3c21)OCO4 | 16.8% (inactive)
34 | O=C(Cc1ccc(/C=C/C(=O)c2nccs2)cc1)Nc1ccccc1 | 83.9% (inactive)
35 | Cc1nn(-c2ccccc2)c(Cl)c1/C=C/C(=O)c1ccc(F)cc1 | 65.2% (inactive)
36 | CCCCN1C=CCN(CCCC)C1 | 24.5% (inactive)
37 | Fc1ccc2c(-c3cncn3CCc3ccccc3)c[nH]c2c1 | 73.3% (inactive)
38 | COC(=O)/C=C1\S/C(=N\NC(=O)c2cc3ccc2/C=C\c2ccc(cc2)/C=C\3)N(c2ccccc2)C1=O | 25.2% (inactive)
39 | COc1cc(/C=C/c2cc(O)c(C(C)=O)c(O)c2)cc2c1O[C@]1(C)CC[C@@H](O)C(C)(C)[C@H]1C2 | 38.7% (inactive)
40 | COc1ccc(C(=O)C2C(C#N)C(C#N)C3C=Cc4ccccc4N32)cc1 (stereo not given) | 57.6% (inactive)

— PubChem BioAssay (NCI)
